The text below walks through data of PubChem BioAssay.

One test has as its target Albumin (Bos taurus) (UniProt P02769). Briefly: compounds binding labelled BSA control protein – biochemical, small-molecule microarray, Alexa647 label, 635/667 nm fluorescence, artefact control for SMM control protein annotation, profiling panel (AID 1118).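 Further: score merges 667 nm emission intensity and signal-to-noise per printed compound spot.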 To be noted: BSA-A647 binding, fluorescence 635 nm, higher = more signal.
Test [1] is described as follows: probe aXIP binding to arrayed compounds – biochemical, NeuroSMM set, 635/667 nm fluorescence, primary screen (AID 1119).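 Further: probe is the protein aXip251-270 applied at 1 µg/mL to compound-printed slides; binding of probe to printed compounds measured as 667 nm fluorescence plus signal to noise.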 The note with it: small-molecule microarray, higher = more signal, called active from +8 up or from −8 down.
Test [2] in a line: probe aNOTCH3 binding on compound microarray – biochemical, small-molecule microarray, 635/667 nm fluorescence, primary screen (AID 1120).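 Further: probe is a biotin-tagged antibody raised against NOTCH3 rather than NOTCH3 protein; score merges spot fluorescence near 667 nm with spot signal to noise.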 To be noted: higher = more signal.
A short description of test [3]: probe aNOTCH2 binding on compound microarray – biochemical, small-molecule microarray, 635/667 nm fluorescence, primary screen (AID 1121).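 Further: score merges feature fluorescence read at 667 nm with its signal to noise.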 The note with it: higher = more signal.
The target of test [4] is Carbonic anhydrase 2 (Homo sapiens) (UniProt P00918). Briefly: compounds binding carbonic anhydrase 2 – biochemical, small-molecule microarray, Alexa647-labelled CAII, profiling panel (AID 1122). The note with it: CAII-A647 binding fluorescence, higher = more signal.
A short description of test [5]: COS7 lysate on small-molecule microarray, probe aHis, 635 nm (AID 1123).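 Further: z-score combines 667nm fluorescence intensity with signal-to-noise per printed compound spot.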 To be noted: COS7 cell lysate, fluorescence, higher = more signal.
A short description of test [6]: probe aLAP1 signal on lysate-treated microarray – cell lysate, small-molecule microarray, COS7 lysate, primary screen (AID 1124).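 Further: lysate comes from COS7 cells expressing LAP1 and is applied at 0.3 µg/mL; score merges spot fluorescence near 667 nm with signal-to-noise over triplicate slides.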 The note with it: probe aLAP1, fluorescence, higher = more signal.
The next test has as its system Sam68 (KHDRBS1). Briefly: compounds binding KHDRBS1 protein – biochemical, small-molecule microarray, 635 nm fluorescence, primary screen (AID 1125).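 Further: score merges 667 nm channel intensity with signal to noise over triplicate slides.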 To be noted: higher = more signal.
In test [7] the test system is Chordin-like protein 2 (CHRDL2). Briefly: compounds binding chordin-like 2 – biochemical, small-molecule microarray, 635 nm fluorescence, primary screen (AID 1126).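 Further: printed compound slides probed with Chrdl2 protein at 4 µg/mL for 1 h at 4 C; score merges 667 nm emission intensity with signal to noise over three replicate slides.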 To be noted: fluorescence 635 nm, higher = more signal.
Test [8] concerns the target Concanavalin-A (Canavalia ensiformis) (UniProt P02866). Briefly: compounds binding concanavalin A lectin – biochemical, small-molecule microarray, Alexa647 label, 635 nm, artefact control for SMM control protein annotation, primary screen (AID 1127).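 Further: z combines 667 nm emission intensity with signal-to-noise across three replicate slides.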 The note with it: ConA-A647 binding fluorescence, higher = more signal.
A short description of test [9]: compounds binding Alexa647 anti-His antibody – biochemical, small-molecule microarray, 635 nm fluorescence, artefact control for SMM control protein annotation, primary screen (AID 1128).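 Further: score merges feature fluorescence with signal-to-noise for each printed compound spot.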 To be noted: higher = more signal.
The subject of test [10] is Human papillomavirus type 1a E7 protein (residues 1-88). Description: HPV1a E7 small-molecule binders, primary screen, biochemical, small-molecule microarray, residues 1-88, 635 nm (AID 1129). The note with it: small-molecule microarray binding, fluorescence 635 nm; higher = more signal.
The target in test [11] is Focal adhesion kinase 1 (Homo sapiens) (UniProt Q05397). Description: PTK2 protein binding on printed compound slides – biochemical, small-molecule microarray, 635/667 nm fluorescence, BSA, DTT, primary screen (AID 1130).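 Further: composite of spot emission at 667 nm and signal to noise over triplicate slides.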 To be noted: 635 nm fluorescence, higher = more signal.
Sequence of Focal adhesion kinase 1 (Homo sapiens) (Q05397 whole entry, looked up): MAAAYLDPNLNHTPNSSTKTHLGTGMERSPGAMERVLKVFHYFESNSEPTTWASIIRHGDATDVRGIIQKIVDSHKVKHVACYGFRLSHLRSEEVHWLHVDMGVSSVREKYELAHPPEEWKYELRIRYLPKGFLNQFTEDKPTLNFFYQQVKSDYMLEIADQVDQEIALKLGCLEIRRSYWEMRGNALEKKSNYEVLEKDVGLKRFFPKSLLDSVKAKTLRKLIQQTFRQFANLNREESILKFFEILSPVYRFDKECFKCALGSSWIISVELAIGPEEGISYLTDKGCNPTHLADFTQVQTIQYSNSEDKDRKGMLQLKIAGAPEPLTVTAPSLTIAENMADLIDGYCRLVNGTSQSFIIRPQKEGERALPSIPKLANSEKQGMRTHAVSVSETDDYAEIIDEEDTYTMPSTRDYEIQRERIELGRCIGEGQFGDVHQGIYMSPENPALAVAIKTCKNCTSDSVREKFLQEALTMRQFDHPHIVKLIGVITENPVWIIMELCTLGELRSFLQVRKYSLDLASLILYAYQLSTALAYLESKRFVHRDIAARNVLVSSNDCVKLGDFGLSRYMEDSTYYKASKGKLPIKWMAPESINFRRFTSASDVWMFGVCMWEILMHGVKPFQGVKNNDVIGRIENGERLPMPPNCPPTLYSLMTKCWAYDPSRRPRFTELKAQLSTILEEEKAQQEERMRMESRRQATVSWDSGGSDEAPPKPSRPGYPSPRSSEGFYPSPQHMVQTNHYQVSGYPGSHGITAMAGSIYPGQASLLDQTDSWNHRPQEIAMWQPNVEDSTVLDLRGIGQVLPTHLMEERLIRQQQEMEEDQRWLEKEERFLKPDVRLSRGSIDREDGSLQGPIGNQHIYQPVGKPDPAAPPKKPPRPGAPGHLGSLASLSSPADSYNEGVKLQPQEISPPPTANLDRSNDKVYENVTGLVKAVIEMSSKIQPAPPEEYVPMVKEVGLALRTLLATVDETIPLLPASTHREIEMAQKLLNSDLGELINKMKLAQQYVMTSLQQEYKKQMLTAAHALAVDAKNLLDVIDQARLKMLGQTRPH
The subject of test [12] is Fibrinogen (Alexa647-labelled). Description: Alexa647-fibrinogen binding to printed small molecules – biochemical, small-molecule microarray, 635/667 nm fluorescence, artefact control for SMM control-protein annotation, profiling panel (AID 1131).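 Further: z-score merges 667 nm fluorescence with per-spot signal-to-noise over triplicate slides.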 The note with it: fibrinogen-A647 binding fluorescence, higher = more signal.
Test [13] concerns the target Follistatin (Homo sapiens) (UniProt P19883). Description: FST protein binding to printed compounds – biochemical, small-molecule microarray, 635/667 nm fluorescence, primary screen (AID 1132). The note with it: 635 nm fluorescence, higher = more signal.
Test [14] has as its target Fibroblast growth factor 2 (Homo sapiens) (UniProt P09038). Description: basic fibroblast growth factor binding to printed compounds – biochemical, small-molecule microarray, 635/667 nm fluorescence, primary screen (AID 1133). The note with it: FGF2, fluorescence 635/667, higher = more signal.
Test [15] in a line: JC-1 mitochondrial potential readout, lung cancer cells – cell-based, A549, JC-1 fluorescence, basal, 24 h, 100 nL, profiling panel (AID 1138).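 Further: A549 lung adenocarcinoma cells under basal conditions with no added stimulus; test concentration not given here.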 The note with it: higher = more signal.
A further test has as its system Lefty1. Description: Lefty1 protein binding to printed compounds – biochemical, small-molecule microarray, 635/667 nm fluorescence, primary screen (AID 1139). The note with it: fluorescence 635/667, higher = more signal.
The test system of test [16] is wheat germ agglutinin (Triticum aestivum), Alexa647-labelled. Briefly: Alexa647-WGA lectin binding to printed small molecules – biochemical, small-molecule microarray, 635/667 nm fluorescence, artefact control for SMM control-protein annotation, profiling panel (AID 1140).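 Further: score merges 667 nm feature emission with signal to noise over triplicate slides.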 The note with it: WGA-A647 binding, 635 nm fluorescence, higher = more signal.
Test [17] has as its target Luciferin 4-monooxygenase (Photinus pyralis) (UniProt P08659). Briefly: inhibition of purified Photinus pyralis luciferase – biochemical, luminescence, purified enzyme, 2006 set, primary screen (AID 1141).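 Further: cell-free assay with purified firefly luciferase at 100 ng per well in PBS; test concentration not given here.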 To be noted: purified firefly luciferase, SteadyGlo luminescence, 30 min; higher = more signal, called active from +8 up or from −8 down.

The source made the active and inactive calls.

Sequence of Luciferin 4-monooxygenase (Photinus pyralis) (P08659 whole entry, looked up): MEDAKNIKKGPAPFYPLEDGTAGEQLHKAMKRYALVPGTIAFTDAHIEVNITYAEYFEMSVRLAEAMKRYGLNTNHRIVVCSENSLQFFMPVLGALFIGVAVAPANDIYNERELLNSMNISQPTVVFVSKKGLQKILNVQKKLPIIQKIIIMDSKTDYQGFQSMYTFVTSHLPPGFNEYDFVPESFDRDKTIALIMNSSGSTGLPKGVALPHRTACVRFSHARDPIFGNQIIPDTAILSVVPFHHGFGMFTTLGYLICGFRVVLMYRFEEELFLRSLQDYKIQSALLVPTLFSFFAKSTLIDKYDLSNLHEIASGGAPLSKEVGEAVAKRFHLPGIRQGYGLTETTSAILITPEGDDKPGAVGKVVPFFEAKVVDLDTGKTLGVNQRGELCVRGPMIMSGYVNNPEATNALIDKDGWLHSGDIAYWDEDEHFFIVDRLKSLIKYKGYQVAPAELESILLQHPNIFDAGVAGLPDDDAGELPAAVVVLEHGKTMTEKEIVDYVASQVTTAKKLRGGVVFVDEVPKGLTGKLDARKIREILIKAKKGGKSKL
Sequence of Follistatin (Homo sapiens) (P19883 whole entry, looked up): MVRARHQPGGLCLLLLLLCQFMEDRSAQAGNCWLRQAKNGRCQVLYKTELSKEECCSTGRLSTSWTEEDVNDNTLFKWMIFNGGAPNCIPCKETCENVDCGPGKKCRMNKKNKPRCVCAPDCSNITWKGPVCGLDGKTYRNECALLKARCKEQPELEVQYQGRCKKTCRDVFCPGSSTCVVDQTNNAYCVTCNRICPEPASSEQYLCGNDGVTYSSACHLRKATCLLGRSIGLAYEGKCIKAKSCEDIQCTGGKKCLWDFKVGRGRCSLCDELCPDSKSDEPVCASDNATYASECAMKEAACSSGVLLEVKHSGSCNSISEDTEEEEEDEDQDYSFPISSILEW
Sequence of Concanavalin-A (Canavalia ensiformis) (P02866 whole entry, looked up): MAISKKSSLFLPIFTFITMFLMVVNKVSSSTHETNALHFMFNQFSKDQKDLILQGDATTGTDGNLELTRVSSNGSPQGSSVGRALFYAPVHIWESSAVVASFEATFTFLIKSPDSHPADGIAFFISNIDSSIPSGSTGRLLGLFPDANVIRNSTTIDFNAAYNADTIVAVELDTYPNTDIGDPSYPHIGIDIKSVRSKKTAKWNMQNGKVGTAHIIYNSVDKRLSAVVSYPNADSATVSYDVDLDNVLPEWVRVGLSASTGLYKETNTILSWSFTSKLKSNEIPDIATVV
Sequence of Albumin (Bos taurus) (P02769 whole entry, looked up): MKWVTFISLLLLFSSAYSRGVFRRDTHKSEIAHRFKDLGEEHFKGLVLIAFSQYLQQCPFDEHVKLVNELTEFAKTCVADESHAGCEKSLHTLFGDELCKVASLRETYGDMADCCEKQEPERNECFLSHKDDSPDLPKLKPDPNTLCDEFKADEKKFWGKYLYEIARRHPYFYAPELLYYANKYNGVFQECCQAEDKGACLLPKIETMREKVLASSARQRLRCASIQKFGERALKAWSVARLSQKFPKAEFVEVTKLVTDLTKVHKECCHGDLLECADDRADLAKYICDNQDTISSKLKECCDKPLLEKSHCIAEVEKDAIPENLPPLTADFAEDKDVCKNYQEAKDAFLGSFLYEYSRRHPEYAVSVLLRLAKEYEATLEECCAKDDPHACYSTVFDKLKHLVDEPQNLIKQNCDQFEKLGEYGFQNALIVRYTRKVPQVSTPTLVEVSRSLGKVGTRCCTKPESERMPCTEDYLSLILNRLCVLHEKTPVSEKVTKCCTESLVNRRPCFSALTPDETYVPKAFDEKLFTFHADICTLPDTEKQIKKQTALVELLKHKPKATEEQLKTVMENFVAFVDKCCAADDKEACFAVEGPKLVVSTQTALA
Sequence of Fibroblast growth factor 2 (Homo sapiens) (P09038 whole entry, looked up): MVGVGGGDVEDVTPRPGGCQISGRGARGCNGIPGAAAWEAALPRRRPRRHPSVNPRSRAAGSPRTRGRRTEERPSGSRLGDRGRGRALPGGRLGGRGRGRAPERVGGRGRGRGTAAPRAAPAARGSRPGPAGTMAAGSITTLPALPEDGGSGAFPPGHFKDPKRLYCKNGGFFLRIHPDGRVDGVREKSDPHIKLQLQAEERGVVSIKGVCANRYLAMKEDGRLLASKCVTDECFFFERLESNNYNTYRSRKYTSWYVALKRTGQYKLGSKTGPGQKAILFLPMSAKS

For the compound `CC(C)(C)OC(=O)CC[C@]1(C(=O)N2CCOCC2)COC(c2ccc(OCCCO)cc2)=N1`, the composite z-score in the test with Albumin (Bos taurus) is 0.947; in test [2], -0.0387; in test [3], -0.129; in [4] it was 0.853; in test [5], 2.85; in test [6], -0.494. Moreover, the composite z-score was 0.836 with Sam68 (KHDRBS1); -1.17 in test [7]; 0.0647 in [8]; 2.44 in test [9]; 0.882 in test [10]; 0.427 in test [11]. For the same compound, the composite z-score in [12] was 0.507; in test [13], -0.0198; in test [14], -0.225; in the test with Lefty1 it was -0.692; in test [16], 0.672. The composite Z-score in test [1] is -0.124 (inactive). Besides, the z-score in test [15] was 1.62; in test [17], -1.06 (inactive).

On to `CC(C)N1C(=O)[C@@]2(Cc3ccccc31)c1ccccc1C(=O)N(Cc1ccccc1)[C@H]2c1ccc(CO)cc1`, for which the composite z-score in the test with Albumin (Bos taurus) was -0.103; in [2] it was -0.118; in test [3], -0.205; in test [4] it was -0.224; in [5], 0.0227; in [6] it was 1.79. Further, the composite z-score was 0.316 with Sam68 (KHDRBS1); 0.702 in test [7]; -0.0679 in test [8]; 2.84 in test [9]; -0.299 in test [10]; -0.0689 in [11]. For the same compound, the composite z-score in test [12] is -0.375; in [13], 0.848; in test [14], 0.203; in the test with Lefty1, 0.13; in [16], -0.622. Further, the composite Z-score in [1] was -0.289 (inactive). Besides, the z-score in test [15] was 0.591; in [17] it was -0.52 (inactive).

Turning to `CCOC(=O)C1=CCC(c2cccn2C(=O)OC(C)(C)C)N(S(=O)(=O)c2ccc(C)cc2)C1` (stereo not given), the composite z-score in the test with Albumin (Bos taurus) is 0.871; in [2], 0.17; in [3] it was 0.0351; in test [4], 0.523; in test [5] it was 2.82; in test [6] it was 0.421. Further, the composite z-score with Sam68 (KHDRBS1) was found to be 0.948; in test [7] it was 0.551; in [8], 0.722; in test [9], 1.86; in test [10] it was 1.21; in test [11], 0.42. Also, the composite z-score in [12] was found to be 0.827; in [13], 1.13; in [14], 0.433; in the test with Lefty1, 0.498; in test [16], 1.2. Also, in test [1], the composite Z-score was 0.76 (inactive). The z-score is 1.22 in [15] and -0.997 (inactive) in test [17].

Regarding `CCOC(=O)C[C@H]1[C@H](OC(=O)c2ccc(-c3ccccc3)cc2)[C@@H](NC(=O)C2CCCCC2)c2cc(OCCCO)ccc2N1C(=O)Cc1ccc(OC)cc1`, the composite z-score with Albumin (Bos taurus) is 0.561; in [2], -0.0362; in test [3], -0.182; in test [4], -0.0434; in test [5], 0.405; in test [6], 0.652. Also, the composite z-score is 0.496 with Sam68 (KHDRBS1); 0.0463 in [7]; -0.361 in [8]; 0.132 in test [9]; 0.365 in test [10]; 0.106 in test [11]. Further, the composite z-score turned out to be 0.267 in [12]; 0.2 in test [13]; 0.345 in test [14]; 0.867 in the test on Lefty1; 0.229 in test [16]. For the same compound, the composite Z-score in test [1] is 0.204 (inactive). Also, the z-score in test [15] was 0.47; in test [17], 0.347 (inactive).

Consider `COc1ccc(C(=O)Nc2ccc(CN3C(=O)[C@]4(O[C@H](CC(=O)N(CCO)Cc5ccccc5)[C@@H]([Si](C)(C)c5ccc(OC)cc5)[C@@H]4C)c4ccccc43)cc2)cc1`, for which the composite z-score is -0.622 with Albumin (Bos taurus); -0.0288 in test [2]; -0.193 in [3]; 0.541 in test [4]; 1.58 in test [5]; 1.62 in [6]. Also, the composite z-score in the test with Sam68 (KHDRBS1) was 1.35; in [7], 1.18; in [8], 0.905; in test [9], 0.122; in test [10], 1.14; in [11], 0.677. Moreover, the composite z-score in test [12] turned out to be 0.375; in test [13], 1.25; in [14], 1.31; in the test with Lefty1 it was 1.32; in test [16], 0.162. In addition, in test [1], the composite Z-score is -0.21 (inactive). Also, the z-score in [15] was -0.474; in test [17], 0.505 (inactive).

Take `CC(C)c1ccc(NN2C(C(O)C3=C[C@H]4C[C@@H](C3)C4(C)C)C=CC3C(=O)N(c4ccccc4)C(=O)C32)cc1` (stereo not given in full): the composite z-score in the test with Albumin (Bos taurus) stood at 0.97; in test [2], 0.333; in test [3], 0.248; in test [4] it was 0.662; in test [5], 2.04; in test [6], 1.09. Also, the composite z-score with Sam68 (KHDRBS1) came out at 1.17; in test [7], 0.4; in test [8], 1.12; in [9], 0.57; in [10] it was 1.07; in test [11], 0.0505. In addition, the composite z-score in test [12] was 0.953; in test [13], 1.11; in test [14], 0.248; in the test with Lefty1, 0.605; in test [16] it was 0.632. Besides, the composite Z-score in test [1] is 0.378 (inactive). In addition, the z-score in [15] was -0.894; in test [17] it was -1.77 (inactive).
